Among the data in article PMC7862700, “An all-to-all approach to the identification of sequence-specific readers for epigenetic DNA modifications on cytosine” are binding signal values, retold here.

Holding throughout (experiment): DAPPL (digital affinity profiling via proximity ligation, sequencing); 10 mM Tris-HCl pH 7.5, 50 mM NaCl, 1 mM DTT, 4% glycerol, room temperature, 30 min; GST-TFs on glutathione beads, 16-mer random dsDNA library, 0.1% formaldehyde crosslink after washing; high values mean tight binding
Details in all cases: protein: recombinant; tags: N-terminal GST; dsDNA, one strand shown

The target of one test is T1, ERF (Homo sapiens, UniProt P50548 1-548).
T1 sequence: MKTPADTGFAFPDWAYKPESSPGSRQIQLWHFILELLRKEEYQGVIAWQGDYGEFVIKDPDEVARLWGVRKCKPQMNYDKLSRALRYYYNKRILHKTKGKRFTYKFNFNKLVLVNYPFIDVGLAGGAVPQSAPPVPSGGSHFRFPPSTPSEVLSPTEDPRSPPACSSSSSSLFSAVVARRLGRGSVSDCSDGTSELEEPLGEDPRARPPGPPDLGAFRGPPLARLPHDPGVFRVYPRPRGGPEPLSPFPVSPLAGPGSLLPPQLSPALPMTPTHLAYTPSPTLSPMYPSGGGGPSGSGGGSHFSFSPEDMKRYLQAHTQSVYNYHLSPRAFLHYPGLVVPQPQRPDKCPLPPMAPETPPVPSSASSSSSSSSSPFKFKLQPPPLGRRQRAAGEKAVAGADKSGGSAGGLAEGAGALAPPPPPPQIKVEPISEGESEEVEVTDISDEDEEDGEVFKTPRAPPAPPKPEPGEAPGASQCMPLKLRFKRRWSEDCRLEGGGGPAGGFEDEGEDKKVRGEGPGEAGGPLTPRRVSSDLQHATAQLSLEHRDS
An outline of the steps:
(§1)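 Each value of binding signal is a hexamer's read frequency for a factor divided by the same hexamer's frequency in the tag-only sample. Barcoded, bead-captured GST fusions of human transcription factors made in yeast were pooled with that sample and incubated with 200 nmole of a random double-stranded 16-mer DNA library in Tris/NaCl/DTT/glycerol buffer at room temperature for 30 min. Washing, 0.1% formaldehyde crosslinking, proximity ligation, PCR and Illumina NextSeq500 sequencing followed.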

The target of a further test is T2, ETV3L (Homo sapiens, UniProt Q6ZN32 1-361).
T2 sequence: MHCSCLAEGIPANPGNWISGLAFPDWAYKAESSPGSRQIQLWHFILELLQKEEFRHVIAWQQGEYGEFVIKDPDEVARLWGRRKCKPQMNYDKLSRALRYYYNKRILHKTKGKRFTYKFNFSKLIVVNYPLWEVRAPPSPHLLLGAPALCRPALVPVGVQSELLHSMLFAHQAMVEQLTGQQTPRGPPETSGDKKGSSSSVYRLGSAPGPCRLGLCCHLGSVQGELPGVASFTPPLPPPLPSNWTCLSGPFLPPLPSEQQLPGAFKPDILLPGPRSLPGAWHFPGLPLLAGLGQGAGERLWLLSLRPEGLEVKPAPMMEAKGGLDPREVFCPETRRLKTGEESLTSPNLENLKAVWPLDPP
Summed up:
as §1

In a further test the target is T3, ETS2 (Homo sapiens, UniProt P15036 1-469).
T3 sequence: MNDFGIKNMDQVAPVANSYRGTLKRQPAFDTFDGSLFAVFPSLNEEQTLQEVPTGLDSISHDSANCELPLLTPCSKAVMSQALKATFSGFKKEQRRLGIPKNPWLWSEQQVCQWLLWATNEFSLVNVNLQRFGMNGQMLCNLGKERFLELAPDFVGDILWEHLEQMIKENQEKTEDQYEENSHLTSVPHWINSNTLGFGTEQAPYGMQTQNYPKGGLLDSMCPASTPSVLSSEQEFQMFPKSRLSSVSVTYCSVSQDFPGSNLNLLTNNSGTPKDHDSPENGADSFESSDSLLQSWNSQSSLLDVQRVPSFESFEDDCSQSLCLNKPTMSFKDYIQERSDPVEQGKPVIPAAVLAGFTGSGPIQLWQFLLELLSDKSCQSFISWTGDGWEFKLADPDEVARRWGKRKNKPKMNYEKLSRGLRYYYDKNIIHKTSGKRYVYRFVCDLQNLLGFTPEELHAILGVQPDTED
An outline of the steps:
as §1

For another test, the target named is T4, SPDEF (Homo sapiens, UniProt O95238 1-335).
T4 sequence: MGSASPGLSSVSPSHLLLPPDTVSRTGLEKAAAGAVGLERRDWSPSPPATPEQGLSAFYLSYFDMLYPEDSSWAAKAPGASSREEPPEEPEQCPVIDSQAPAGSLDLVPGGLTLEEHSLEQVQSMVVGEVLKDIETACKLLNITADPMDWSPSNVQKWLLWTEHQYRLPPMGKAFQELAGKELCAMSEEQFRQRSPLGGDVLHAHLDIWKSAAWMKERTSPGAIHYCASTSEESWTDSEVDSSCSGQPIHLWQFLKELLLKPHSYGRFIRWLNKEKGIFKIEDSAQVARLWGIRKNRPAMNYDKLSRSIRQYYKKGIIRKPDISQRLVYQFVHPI
An outline of the steps:
as §1

The target in a further test is T5, ETV7 (Homo sapiens, UniProt Q9Y603 1-341).
T5 sequence: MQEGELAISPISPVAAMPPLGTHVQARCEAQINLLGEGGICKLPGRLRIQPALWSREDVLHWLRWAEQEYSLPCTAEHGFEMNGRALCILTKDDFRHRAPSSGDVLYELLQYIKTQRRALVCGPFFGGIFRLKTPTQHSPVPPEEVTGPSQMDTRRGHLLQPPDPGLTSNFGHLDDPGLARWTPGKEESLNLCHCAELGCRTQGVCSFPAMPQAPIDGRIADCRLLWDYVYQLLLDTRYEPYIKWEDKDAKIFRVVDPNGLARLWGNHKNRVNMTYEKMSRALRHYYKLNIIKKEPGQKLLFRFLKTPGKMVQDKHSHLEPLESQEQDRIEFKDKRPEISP
Summed up:
as §1

In another test the target is T6, ELF5 (Homo sapiens, UniProt Q9UKW6-2 1-255).
T6 sequence: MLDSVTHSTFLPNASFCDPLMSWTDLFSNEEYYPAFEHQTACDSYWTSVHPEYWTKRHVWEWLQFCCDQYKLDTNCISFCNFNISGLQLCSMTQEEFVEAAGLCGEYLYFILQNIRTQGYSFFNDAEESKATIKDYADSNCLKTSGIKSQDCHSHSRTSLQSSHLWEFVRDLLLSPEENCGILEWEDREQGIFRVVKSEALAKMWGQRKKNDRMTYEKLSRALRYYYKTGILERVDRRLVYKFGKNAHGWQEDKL
An outline of the steps: as §1

The next test addresses T7, ETV3 (Homo sapiens, UniProt P41162-2 1-143).
T7 sequence: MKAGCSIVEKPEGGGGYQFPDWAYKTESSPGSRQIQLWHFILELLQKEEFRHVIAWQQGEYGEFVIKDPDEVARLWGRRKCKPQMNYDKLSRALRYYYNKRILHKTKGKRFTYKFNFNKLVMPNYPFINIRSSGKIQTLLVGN
An outline of the steps: as §1

In the next test the target is ETV6 (Homo sapiens, UniProt P41212 1-452). An outline of the steps:
as §1

ETV6, sequence (P41212 whole entry): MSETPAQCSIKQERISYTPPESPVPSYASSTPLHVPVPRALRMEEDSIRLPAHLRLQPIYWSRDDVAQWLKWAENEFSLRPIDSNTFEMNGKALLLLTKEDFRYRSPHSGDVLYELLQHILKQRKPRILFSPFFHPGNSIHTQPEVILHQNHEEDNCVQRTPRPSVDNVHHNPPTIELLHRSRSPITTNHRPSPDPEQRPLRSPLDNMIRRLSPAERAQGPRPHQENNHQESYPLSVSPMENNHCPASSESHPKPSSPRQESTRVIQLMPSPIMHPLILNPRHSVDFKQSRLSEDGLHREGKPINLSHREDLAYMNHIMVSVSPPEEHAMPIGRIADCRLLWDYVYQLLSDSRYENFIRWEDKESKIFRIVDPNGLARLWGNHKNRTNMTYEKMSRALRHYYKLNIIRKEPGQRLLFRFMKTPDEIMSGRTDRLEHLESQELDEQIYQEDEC

For the sequence CGATAC, the binding signal is 1.2 fold enrichment (6-mer frequency, TF over GST control) with ERF; 1.18 fold enrichment (6-mer frequency, TF over GST control) with ETV3L; 1.19 fold enrichment (6-mer frequency, TF over GST control) in the test with ETS2; 1.29 fold enrichment (6-mer frequency, TF over GST control) in the test with SPDEF; 1.02 fold enrichment (6-mer frequency, TF over GST control) with ETV7; 1.1 fold enrichment (6-mer frequency, TF over GST control) in the test with ELF5. Besides, the binding signal with ETV3 was 1.15 fold enrichment (6-mer frequency, TF over GST control); with ETV6, 1.09 fold enrichment (6-mer frequency, TF over GST control).

Regarding CCTACA, the binding signal was 1.23 fold enrichment (6-mer frequency, TF over GST control) with ERF; 1.35 fold enrichment (6-mer frequency, TF over GST control) with ETV3L; 1.19 fold enrichment (6-mer frequency, TF over GST control) with ETS2; 1.17 fold enrichment (6-mer frequency, TF over GST control) with SPDEF; 1.15 fold enrichment (6-mer frequency, TF over GST control) in the test with ETV7; 1.41 fold enrichment (6-mer frequency, TF over GST control) with ELF5. Further, the binding signal with ETV3 was 1.29 fold enrichment (6-mer frequency, TF over GST control); with ETV6, 1.29 fold enrichment (6-mer frequency, TF over GST control).

For TGGTTA, the binding signal is 1.05 fold enrichment (6-mer frequency, TF over GST control) in the test with ERF; 1.12 fold enrichment (6-mer frequency, TF over GST control) with ETV3L; 1.07 fold enrichment (6-mer frequency, TF over GST control) with ETS2; 1.07 fold enrichment (6-mer frequency, TF over GST control) with SPDEF; 1.16 fold enrichment (6-mer frequency, TF over GST control) in the test with ETV7; 1.05 fold enrichment (6-mer frequency, TF over GST control) in the test with ELF5. In addition, the binding signal was 1.05 fold enrichment (6-mer frequency, TF over GST control) with ETV3 and 1.1 fold enrichment (6-mer frequency, TF over GST control) in the test with ETV6.

Turning to CTAACG, the binding signal with ERF was 1.23 fold enrichment (6-mer frequency, TF over GST control); with ETV3L, 1.25 fold enrichment (6-mer frequency, TF over GST control); with ETS2, 1.15 fold enrichment (6-mer frequency, TF over GST control); with SPDEF, 1.16 fold enrichment (6-mer frequency, TF over GST control); with ETV7 it was 1.26 fold enrichment (6-mer frequency, TF over GST control); in the test with ELF5, 1.12 fold enrichment (6-mer frequency, TF over GST control). The binding signal in the test with ETV3 is 1.17 fold enrichment (6-mer frequency, TF over GST control); with ETV6, 1.16 fold enrichment (6-mer frequency, TF over GST control).

Regarding TCACAT, the binding signal with ERF is 1.24 fold enrichment (6-mer frequency, TF over GST control); with ETV3L, 1.24 fold enrichment (6-mer frequency, TF over GST control); in the test with ETS2, 1.25 fold enrichment (6-mer frequency, TF over GST control); with SPDEF, 1.44 fold enrichment (6-mer frequency, TF over GST control); with ETV7, 1.3 fold enrichment (6-mer frequency, TF over GST control); with ELF5, 1.14 fold enrichment (6-mer frequency, TF over GST control). In addition, the binding signal was 1.21 fold enrichment (6-mer frequency, TF over GST control) with ETV3 and 1.23 fold enrichment (6-mer frequency, TF over GST control) with ETV6.

Consider TCCGTC, for which the binding signal is 1.16 fold enrichment (6-mer frequency, TF over GST control) with ERF; 1.46 fold enrichment (6-mer frequency, TF over GST control) with ETV3L; 1.3 fold enrichment (6-mer frequency, TF over GST control) with ETS2; 1.6 fold enrichment (6-mer frequency, TF over GST control) in the test with SPDEF; 1.14 fold enrichment (6-mer frequency, TF over GST control) in the test with ETV7; 1.57 fold enrichment (6-mer frequency, TF over GST control) with ELF5. The binding signal in the test with ETV3 was 1.55 fold enrichment (6-mer frequency, TF over GST control); with ETV6, 1.37 fold enrichment (6-mer frequency, TF over GST control).

Turning to TTTCTG, the binding signal with ERF was 1.44 fold enrichment (6-mer frequency, TF over GST control); with ETV3L, 1.29 fold enrichment (6-mer frequency, TF over GST control); with ETS2 it was 1.37 fold enrichment (6-mer frequency, TF over GST control); in the test with SPDEF it was 1.46 fold enrichment (6-mer frequency, TF over GST control); with ETV7, 1.39 fold enrichment (6-mer frequency, TF over GST control); in the test with ELF5, 1.42 fold enrichment (6-mer frequency, TF over GST control). Further, the binding signal with ETV3 was 1.3 fold enrichment (6-mer frequency, TF over GST control); in the test with ETV6 it was 1.46 fold enrichment (6-mer frequency, TF over GST control).

Turning to TGCCCG, the binding signal with ERF is 1.13 fold enrichment (6-mer frequency, TF over GST control); with ETV3L it was 1.16 fold enrichment (6-mer frequency, TF over GST control); with ETS2, 1.26 fold enrichment (6-mer frequency, TF over GST control); with SPDEF, 1.28 fold enrichment (6-mer frequency, TF over GST control); in the test with ETV7, 1.34 fold enrichment (6-mer frequency, TF over GST control); in the test with ELF5, 1.19 fold enrichment (6-mer frequency, TF over GST control). In addition, the binding signal with ETV3 is 1.24 fold enrichment (6-mer frequency, TF over GST control); with ETV6 it was 1.19 fold enrichment (6-mer frequency, TF over GST control).
